From PubChem BioAssay (Tox21) come the findings set out here.

Records with an inconclusive call do not appear. A call without a number means that no potency is given here. Calls of active or inactive are those of the source. Calls follow the shape of the dose curve; as a rule, active = well fitted activation curve with a large enough effect in the repeat runs; inconclusive = weak or mixed curves; inactive = flat fitted curve, though single readings scatter.

The assay in a line: A CellTox Green Cytotoxicity Assay to monitor cytotoxicity in HEK293 cells - 16 hour (AID 1224888). Also: nearly all actives have a fitted effect of over 35% in size. The settings on record: CellTox Green fluorescence; series mostly up to 76.8 µM. The method, boiled down:
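Seeding of HEK293 cells together with cytotoxicity dye preceded a 5 h incubation at 37 C/5% CO2. Test compounds in DMSO were then added and fluorescence monitored across 40 h.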
For the compound `CN(C)CCC#N`, the Potency entry was “inactive”.

With `CCCOC(=O)c1ccccc1C(=O)OCCC`, the Potency entry was “inactive”.

On to `CNC(=O)Oc1cccc2ccccc12`, for which the Potency result is “inactive”.

Regarding `O=C(O)C1C(C(=O)O)C2(Cl)C(Cl)=C(Cl)C1(Cl)C2(Cl)Cl` (stereo not given), the Potency result was “inactive”.

Take `c1ccc2c(c1)CCCC2`: the Potency result is “inactive”.

Turning to `O=[N+]([O-])c1ccc(Cl)cc1`, the Potency entry was “inactive”.

`CC(C)(C)C(=O)CCl`: the Potency result was “inactive”.

Turning to `Nc1nc(N)nc(NC2CC2)n1`, the Potency entry is “inactive”.

`CN(C)C(=O)C(c1ccccc1)c1ccccc1`: the Potency result is “inactive”.

As for `C/C=C/c1ccc2c(c1)OCO2`, the Potency result was “inactive”.

On to `COP(=S)(OC)SCN1C(=O)c2ccccc2C1=O`, for which the Potency result is “inactive”.

In the case of `CC[N+](=O)[O-]`, the Potency result is “inactive”.

For `Sc1ccccc1`, the Potency result is “inactive”.

`CCSC(=O)N1CCCCCC1`: the Potency entry was “inactive”.

`Cl[C@H]1OCCO[C@@H]1Cl`: the Potency entry was “inactive”.

As for `C=CC(=O)OCC(CC)CCCC` (stereo not given), the Potency result was “inactive”.

With `O=[N+]([O-])c1cc([As](=O)(O)O)ccc1O`, the Potency entry was “inactive”.

`CCOc1ccc(N)cc1`: the Potency entry is “inactive”.

Consider `Nc1ccc(N)cc1`, for which the Potency entry was “inactive”.

Consider `CCNc1nc(Cl)nc(NC(C)C)n1`, for which the Potency entry was “inactive”.

With `C=CC#N`, the Potency result is “inactive”.

Turning to `C=C(C)C(=O)OCC(CC)CCCC` (stereo not given), the Potency result is “inactive”.

On to `Cc1cc(Cl)ccc1OC(C)C(=O)O` (stereo not given), for which the Potency entry was “inactive”.

Consider `CCCCC(CC)C(=O)Cl` (stereo not given), for which the Potency entry is “inactive”.

As for `COc1cc(-c2ccc(N)c(OC)c2)ccc1N`, the Potency entry is “inactive”.

Regarding `O=P1(NCCCl)OCCCN1CCCl` (stereo not given), the Potency entry was “inactive”.

As to `O=C(O)C(Br)Br`, the Potency result was “inactive”.

As for `Cc1cccc(C)c1NC(=O)CN1CCCC1=O`, the Potency result is “inactive”.

In the case of `[N-]=[N+]=CC(=O)OC[C@H](N)C(=O)O`, the Potency entry is “inactive”.

Consider `OCc1ccco1`, for which the Potency entry is “inactive”.
